Measured values taken from ChEMBL document CHEMBL3988442, “University of Dundee, Small-Polar-MMV Screening Library” (2021).
Out of some 48,000 compounds screened, about 13,000 (27%) showed an effect of 50% or more. This is one part of the list.

test system: Wolbachia pipientis; test: Anti-Wolbachia Cell-Based Screen; assay type: functional; parameters: scale not given: in the data most compounds retested in dose-response had high values; conditions: 5 µM

| Compound | Percent Effect |
| --- | --- |
| Cc1cc(C)n(CC2CN(CC(=O)Nc3c(C)n[nH]c3C)CCO2)n1 (stereo not drawn) | -5.671% |
| CCN(C(=O)CS(=O)(=O)Cc1cc(Cl)c2c(c1)OCCCO2)C1CC1 | 3.578% |
| CC(C)CN1CCC(c2nc3c([nH]2)CC(C)(C)CNC3=O)C1 (stereo not drawn) | -15.84% |
| COc1cc(C(C)=O)ccc1SCC(=O)Nc1cc(C)n[nH]1 | 8.192% |
| CCC(C)(C)NC(=O)c1ccc(NC(=O)NCc2cc(C)no2)cc1 | -4.635% |
| Cc1cc(-c2nccs2)nc(C2CCN(Cc3ccncc3)CC2)n1.Cl | 130.1% |
| CSCc1cccc(S(=O)(=O)NCCCN2CCOCC2)c1 | -6.624% |
| O=C(Cc1ccc(F)cc1)N1CCCC(c2n[nH]c3nccnc23)C1 (stereo not drawn) | 91.78% |
| CCNC(=O)[C@@H]1CCCN1C1(C(=O)NC)CCC1.Cl | 0.1969% |
| CN(C)CC(=O)N1CCC2(CC1)COCCN(c1ncccn1)C2 | 104.4% |
| Cn1cc(C2CCCN2C(=O)COC2CCCCC2)cn1 (stereo not drawn) | -3.38% |
| COCCN(C)C(=O)c1nc2c(s1)CCCN2c1ccc(C)nn1 | 96.15% |
| CCc1[nH]ncc1C(=O)N1CCCN(Cc2cnn(C(C)C)c2)CC1 | -9.524% |
| COC(=O)c1cccn1C1CCN(C(=O)c2cc(F)ccc2F)CC1 | 16.29% |
| Cc1nc(C)n(CC2CN(Cc3cccc(C(N)=O)c3)CCO2)n1 (stereo not drawn) | -4.426% |
| CCC(CO)N(Cc1ccc(F)cc1)Cc1c(C)nn(C)c1Cl (stereo not drawn) | 108.6% |
| CCN1C(=O)C2(CCCCC2)NC1c1cc(C#N)n(C)c1C (stereo not drawn) | 8.458% |
| O=C(c1ncn2c(C3CCN(CC4CC4)CC3)ccnc12)N1CCCC1 | -17.31% |
| O=C(CN1CCC2(CCCN(CCO)C2=O)C1)NCCc1ccccc1 (stereo not drawn) | 3.055% |
| CCN(Cc1ccc2cccc(O)c2n1)CC1CCCO1 (stereo not drawn) | 12.41% |
| Cc1ccc(N2CCCC(N(C)c3ncnc4c3CCC4)C2)nn1 (stereo not drawn) | 40.92% |
| Cc1nc2oc(C(=O)N3CCOCC3)c(N)c2c2c1CCCC2 | 117.9% |
| COc1ncccc1CN1CCC2(CCCN2S(C)(=O)=O)CC1.O=C(O)C(F)(F)F.O=C(O)C(F)(F)F | 2.287% |
| COCCN(Cc1ccncc1)C(=O)CCSCc1ccc(F)cc1 | -3.369% |
| O=C(c1ccc2[nH]nnc2c1)N1CCC(Nc2cccnn2)CC1 | 101.2% |
| Cc1ccc(CN2CCC3(CC2)OC(C(=O)N(C)C)c2ccccc23)o1.O=C(O)C(F)(F)F (stereo not drawn) | 8.053% |
| CCN1CC2(CCCCN2C(=O)C2CCCCC2)CC1=O (stereo not drawn) | -14.04% |
| CCc1ccc(C(C)NC(=O)CN(C)Cc2ccc(C)o2)cc1 (stereo not drawn) | 6.981% |
